Test results taken from PubChem BioAssay (EPA / NIEHS).
Records with an inconclusive call do not appear. A structure can be active in one record and inactive in another. Calls of active or inactive are those of the source. Rule for the calls: active = hit-call score of the fitted dose curve at least 0.9, where 1 is the maximum; inconclusive = response in the unintended direction; inactive = score below 0.9.

Tests used:
[1] = molecular target: Cellular tumor antigen p53 (Homo sapiens) (UniProt P04637); assay: TOX21_p53_BLA_p4_ratio: Tox21 HCT-116 p53 Agonism Beta-lactamase Assay, Ratio, Phase 4 (AID 2283601)
Sequence of Cellular tumor antigen p53 (Homo sapiens) (P04637 whole entry, looked up): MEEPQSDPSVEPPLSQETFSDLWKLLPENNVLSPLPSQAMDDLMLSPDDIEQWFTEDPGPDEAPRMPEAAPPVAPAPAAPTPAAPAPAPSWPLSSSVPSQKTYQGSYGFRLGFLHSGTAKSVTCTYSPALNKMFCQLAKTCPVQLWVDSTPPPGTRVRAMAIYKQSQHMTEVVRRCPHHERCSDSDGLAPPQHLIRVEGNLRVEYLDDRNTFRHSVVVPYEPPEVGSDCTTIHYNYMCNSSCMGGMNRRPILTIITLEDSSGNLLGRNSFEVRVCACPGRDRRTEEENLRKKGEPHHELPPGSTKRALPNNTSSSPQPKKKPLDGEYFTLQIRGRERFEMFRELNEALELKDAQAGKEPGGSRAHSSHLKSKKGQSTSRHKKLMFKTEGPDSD
Procedure, shortened: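 Signal is the blue/green (460nm/530nm) ratio of cleaved versus uncleaved CCF4-AM substrate, read after 2 h substrate loading. Cells were HCT116 carrying the p53-responsive beta-lactamase reporter, dosed 16 h at 37C, 5% CO2; CellTiter-Glo measured in parallel.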

[2] = TOX21_p53_BLA_p5_viability: Viability Assessment in the Tox21 HCT-116 p53 Agonism Beta-lactamase Assay, Phase 5 (AID 2283600)
Procedure, shortened: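 Workflow: seed 4000 cells per well, wait 5 h, add compounds (DMSO, 217-fold dilution), incubate 16 h, load CCF4-AM 2 h, add CellTiter-Glo, read luminescence after 30 min.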

[3] = system: Thyroperoxidase (TPO), gene 54314; assay: CCTE_Simmons_AUR_rTPO: CCTE's Amplex UltraRed Assay for Thyroperoxidase (TPO) Inhibition, Simmons Lab (AID 2283662);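 for AC50: potency for loss of signal meaning inhibition of peroxidase activity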
Procedure, shortened: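 Rat thyroid microsomal TPO + 25 uM AUR in 200 mM K phosphate; cpd 5 nM–87.5 uM [final], 8 conc, 0.5% DMSO; 300 uM H2O2 starts rxn; 37C dark 30 min; endpoint FI 544/590 nm; n=3.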

Question: Which outcome [1] does the source give for `CN(C)CCC=C1c2ccccc2CCc2ccccc21` here?
Answer: The outcome was “inactive”.

Question: With `CCc1cccc(O)c1` as the compound, how does the outcome [2] read?
Answer: The outcome was “inactive”.

Question: What about the outcome [1] of the same compound?
Answer: Its outcome is “inactive”.

Question: What about the AC50 [3] of the same compound?
Answer: The AC50 was 16.6 µM (active).

Question: Which outcome [2] does the source give for `CC(=O)Nc1cc(S(=O)(=O)O)cc2cc(S(=O)(=O)O)c(N=Nc3ccccc3)c(O)c12` here?
Answer: The outcome was “inactive”.

Question: What about the outcome [1] of the same compound?
Answer: Its outcome is “inactive”.

Question: What about the AC50 [3] of the same compound?
Answer: The AC50 was 40.8 µM (active).

Question: With `CCCCCCCCCCCCS` as the compound, how does the outcome [2] read?
Answer: The outcome was “inactive”.

Question: What about the outcome [1] of the same compound?
Answer: The outcome was “inactive”.

Question: And the AC50 [3]?
Answer: Its AC50 is 7.49 µM (active).

Question: What does the source list for `CC(C)=CCCC(C)=CC(=O)O`?
Answer: outcome [2]: inactive; outcome [1]: inactive

Question: With `CC(C)(C)c1cccc(O)c1` as the compound, how does the outcome [2] read?
Answer: The outcome was “inactive”.

Question: And the outcome [1]?
Answer: Its outcome is “inactive”.

Question: And the AC50 [3]?
Answer: Its AC50 is 18.9 µM (active).

Question: Which outcome [2] does the source give for `COc1ccc(C(C)=O)cc1` here?
Answer: Its outcome is “inactive”.

Question: What about the outcome [1] of the same compound?
Answer: The outcome was “inactive”.

Question: With `CCO[Si](CC)(OCC)OCC` as the compound, how does the outcome [2] read?
Answer: Its outcome is “inactive”.

Question: And the outcome [1]?
Answer: Its outcome is “inactive”.

Question: Which outcome [2] does the source give for `CCCCCCOc1ccc(O)cc1` here?
Answer: The outcome was “inactive”.

Question: What about the AC50 [1] of the same compound?
Answer: Its AC50 is 72.5 µM (active).

Question: What about the AC50 [3] of the same compound?
Answer: The AC50 was 8.69 µM (active).

Question: Which outcome [2] does the source give for `O=c1cc(-c2ccc(O)cc2)oc2cc(O)cc(O)c12` here?
Answer: The outcome was “inactive”.

Question: What about the AC50 [1] of the same compound?
Answer: Its AC50 is 13.4 µM (active).

Question: What about the outcome [1] of the same compound?
Answer: The outcome was “inactive”.

Question: What about the AC50 [3] of the same compound?
Answer: Its AC50 is 4.81 µM (active).

Question: Which results are given for `CC(=O)OC/C=C(C)/C=C/C=C(C)/C=C/C1=C(C)CCCC1(C)C`?
Answer: outcome [2]: inactive; outcome [1]: inactive; AC50 [3]: 50.9 µM (active)

Question: With `CC12CCC(C1)C(C)(C)C2O` (stereo not drawn) as the compound, how does the outcome [2] read?
Answer: The outcome was “inactive”.

Question: What about the outcome [1] of the same compound?
Answer: Its outcome is “inactive”.

Question: Which outcome [2] does the source give for `CCCCCCCCCCCCOCCOS(=O)(=O)O` here?
Answer: The outcome was “inactive”.

Question: And the outcome [1]?
Answer: The outcome was “inactive”.

Question: What about the AC50 [3] of the same compound?
Answer: The AC50 was 50.8 µM (active).

Question: With `Cc1ccncc1` as the compound, how does the outcome [2] read?
Answer: The outcome was “inactive”.

Question: What about the outcome [1] of the same compound?
Answer: The outcome was “inactive”.

Question: Which outcome [1] does the source give for `C=CC(=O)OCCCCCC` here?
Answer: The outcome was “inactive”.

Question: Which outcome [1] does the source give for `CCCCCc1cccc(=O)o1` here?
Answer: Its outcome is “inactive”.

Question: Which outcome [1] does the source give for `C[Si]1(C)N[Si](C)(C)N[Si](C)(C)N1` here?
Answer: Its outcome is “inactive”.

Question: With `CCCCCCCCOC(=O)c1ccc(O)cc1` as the compound, how does the AC50 [3] read?
Answer: The AC50 was 52.8 µM (active).

Question: Which outcome [1] does the source give for `Nc1ccc(O)c(N)c1` here?
Answer: Its outcome is “inactive”.

Question: Which outcome [1] does the source give for `CC(=O)CC(=O)N(C)C` here?
Answer: Its outcome is “inactive”.

Question: Which outcome [1] does the source give for `Cc1cc(N)n(-c2ccccc2)n1` here?
Answer: Its outcome is “inactive”.

Question: For `CCOC(=O)COC(=O)c1ccccc1C(=O)OCC`, which outcome [1] is on record?
Answer: The outcome was “inactive”.

Question: Which outcome [1] does the source give for `CCCCCC#CC(=O)OC` here?
Answer: Its outcome is “inactive”.

Question: For `CC(C)(O)CCc1ccccc1`, which outcome [1] is on record?
Answer: Its outcome is “inactive”.

Question: Which outcome [1] does the source give for `CCCc1ccc(O)cc1` here?
Answer: The outcome was “inactive”.

Question: What about the outcome [3] of the same compound?
Answer: Its outcome is “inactive”.
